The source of these data is PubChem BioAssay (NCI).

Some test systems named below: HCT-15 colon; HT29 colon; SNB-75 CNS; U251 CNS; PC-3 prostate; SK-MEL-5 melanoma; UACC-62 melanoma; LOX IMVI melanoma; SK-MEL-28 melanoma.
Holding throughout (assay): NCI-60 one-dose screen, 48 h (100 = growth as untreated, 0 = no growth, -100 = all killed)
What all share (settings): 10 µM unless noted

About 83,000 compounds went through this panel and 20% of them were active in at least one assay; those are over-represented in the sample as a whole.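 Values shown are percent growth following 48 h exposure of cells in 96-well plates to a single concentration of compound; below 10 was considered active.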 Values without a mark were called inactive. Active and inactive are the calls of the source.

`O=C(NC[C@H](O)CN1CCc2ccccc2C1)c1cc(NC2COC2)ncn1`: the growth was 103% in the assay on HCT-15 colon; 86.9% with HT29 colon; 74% in the assay with SNB-75 CNS; 102% with U251 CNS; 107% with PC-3 prostate; 107% with SK-MEL-5 melanoma. For the same molecule, the results for the growth in the assay on UACC-62 melanoma, in the assay with LOX IMVI melanoma and with SK-MEL-28 melanoma were 91.8%, 93.9% and 88.3%, respectively.

Take `CCCNc1nc(C)[nH]c(=O)c1S`: the growth is 96.5% with HCT-15 colon; 108% in the assay with HT29 colon; 91.2% in the assay with SNB-75 CNS; 95% with U251 CNS; 87.4% in the assay on PC-3 prostate; 110% in the assay with SK-MEL-5 melanoma. Besides, the values for the growth with UACC-62 melanoma, with LOX IMVI melanoma and in the assay with SK-MEL-28 melanoma were 113%, 91% and 114%, respectively.

In the case of `Cc1nccc2c3ccc(OCc4cn(-c5ccc(Cl)cc5)nn4)cc3n(CC(C)C)c12`, the growth with HCT-15 colon is 18.7%; with HT29 colon, 1.3% (active); with SNB-75 CNS, 55.8%; in the assay on U251 CNS, 26.9%; in the assay on PC-3 prostate, 17.4%; with SK-MEL-5 melanoma it was -78.3% (active). For the same molecule, the growth in the assay with UACC-62 melanoma is 24.2%; in the assay with LOX IMVI melanoma, 3.05% (active); in the assay with SK-MEL-28 melanoma it was 25.2%.

Take `Cn1c2c(c3ccc(-c4ccn[nH]4)cc3c1=O)C(=O)c1ccccc1-2`: the growth in the assay with HCT-15 colon is 15.7%; with HT29 colon, 18.9%; in the assay with SNB-75 CNS, 71%; in the assay with U251 CNS, 13.5%; in the assay on SK-MEL-5 melanoma, 21.1%; in the assay with UACC-62 melanoma it was 47.9%. For the same molecule, the growth is 0.163% (active) in the assay with LOX IMVI melanoma and 88.6% with SK-MEL-28 melanoma.

`COCCOC(=O)COc1ccc(OC)cc1`: the growth in the assay on HCT-15 colon was 98.1%; in the assay on HT29 colon, 114%; with SNB-75 CNS, 91.8%; in the assay with U251 CNS, 102%; in the assay with PC-3 prostate, 96.8%; with SK-MEL-5 melanoma, 93.8%. Besides, the growth is 96.2% in the assay on UACC-62 melanoma, 102% in the assay with LOX IMVI melanoma and 109% in the assay on SK-MEL-28 melanoma.

On to `Cc1cc(Nc2nc(SCc3ccc(C(=O)Nc4ccc(F)cc4N)cc3)nn3cccc23)n[nH]1`, for which the growth was 22.6% in the assay on HCT-15 colon; 4.22% (active) in the assay on HT29 colon; 29.2% in the assay with SNB-75 CNS; 25% in the assay with U251 CNS; 28% in the assay on PC-3 prostate; 7.54% (active) in the assay on SK-MEL-5 melanoma. For the same molecule, the growth with UACC-62 melanoma is 24.2%; with LOX IMVI melanoma it was 30.1%; in the assay on SK-MEL-28 melanoma it was 68.7%.

Consider `CCCCn1c(=O)c(/C=C/C(=O)/C=C/c2ccc(OC)cc2)cc2cc(Cl)ccc21`, for which the growth with HCT-15 colon is 27.5%; in the assay with HT29 colon, 9.75% (active); with SNB-75 CNS, 84.9%; with U251 CNS, -13.4% (active); in the assay on PC-3 prostate it was 39.5%; in the assay with SK-MEL-5 melanoma it was 78.9%. Also, the values for the growth in the assay with UACC-62 melanoma, in the assay on LOX IMVI melanoma and in the assay on SK-MEL-28 melanoma were 76.2%, 9.25% (active) and 115%, respectively.

For `COC(=O)c1oc2c(C(=O)/C=C/c3ccc(OC)cc3)c(OCCCN3CCCCC3)ccc2c1C`, the growth is 3.33% (active) in the assay on HCT-15 colon; 3.92% (active) in the assay with HT29 colon; 33.6% in the assay with SNB-75 CNS; 12% in the assay on U251 CNS; -2.46% (active) in the assay on PC-3 prostate; -60.9% (active) in the assay on SK-MEL-5 melanoma. Also, the growth with UACC-62 melanoma was 40.1%; in the assay with LOX IMVI melanoma, -26.1% (active); with SK-MEL-28 melanoma it was -51.4% (active).

Turning to `COC(=O)/C=C/c1cc(OC)c2c(c1)[C@@H](C(=O)OC)[C@H](c1ccc(OC)c(OC)c1)O2`, the growth is 32.2% with HCT-15 colon; 11% in the assay with HT29 colon; -3.43% (active) in the assay with SNB-75 CNS; 25.1% in the assay with U251 CNS; 32.9% with PC-3 prostate; 9.73% (active) in the assay with SK-MEL-5 melanoma. Further, the growth in the assay with UACC-62 melanoma was 33.6%; in the assay with LOX IMVI melanoma, 51.1%; with SK-MEL-28 melanoma, 63.4%.

In the case of `COc1cc(F)c(-c2nc3c(C)cccc3n2Cc2c(F)cccc2F)c(F)c1`, the growth in the assay on HCT-15 colon is 81.9%; in the assay on HT29 colon, 70.1%; in the assay with SNB-75 CNS it was 71.5%; in the assay on U251 CNS, 83.6%; in the assay with PC-3 prostate, 64.2%; with SK-MEL-5 melanoma it was 85.6%. For the same molecule, the growth in the assay with UACC-62 melanoma was 64.5%; with LOX IMVI melanoma, 87.8%; in the assay on SK-MEL-28 melanoma, 98.7%.

Take `CNc1cccc2c1C(=O)c1cccc(N)c1C2=O`: the growth in the assay on HCT-15 colon is 58.6%; with HT29 colon, 71.2%; in the assay with SNB-75 CNS, 71.5%; in the assay with U251 CNS it was 29.6%; in the assay on PC-3 prostate it was 40.7%; in the assay with SK-MEL-5 melanoma it was 88%. For the same molecule, the growth is 77.3% in the assay with UACC-62 melanoma, 79.1% in the assay with LOX IMVI melanoma and 96.3% in the assay with SK-MEL-28 melanoma.

Turning to `COc1ccc2nc(-c3ccc(Cl)cc3)cc(C(=O)N3N=C(c4ccc(N)cc4)CC3c3ccccc3)c2c1` (stereo unspecified), the growth in the assay on HCT-15 colon is 26.7%; in the assay with HT29 colon, 19.6%; in the assay on SNB-75 CNS it was 44.3%; in the assay with U251 CNS, 50.7%; with PC-3 prostate it was 35.9%; in the assay on SK-MEL-5 melanoma, 39.4%. Also, the growth in the assay on UACC-62 melanoma was 37%; in the assay with LOX IMVI melanoma, 40.4%; in the assay with SK-MEL-28 melanoma, 61.7%.

On to `COc1ccc(-n2cc(-c3ccc(Cl)c(Cl)c3)[nH]c2=O)cc1OC`, for which the growth with HCT-15 colon was 93.4%; in the assay with HT29 colon, 97.2%; in the assay with SNB-75 CNS, 91.8%; with U251 CNS it was 91.7%; in the assay on PC-3 prostate, 93.2%; in the assay on SK-MEL-5 melanoma it was 104%. Also, the growth in the assay with UACC-62 melanoma is 87.5%; in the assay with LOX IMVI melanoma, 96.3%; with SK-MEL-28 melanoma, 103%.
